Results as given in PubChem BioAssay AID1159580 (chemical genetic matrix, 2015).
The campaign covered roughly 5,500 compounds. About 2,000 (36%) were called active. Roughly 18% stayed inconclusive and do not appear here. Rule as the data show it: active = normalized growth mostly below about 0.91 (no sharp cut-off); inconclusive = no clear call, values can overlap the other calls; inactive = mostly above about 0.92. The list shows a part of the results.

Test: chemical genetic growth profiling, strain panel (AID 1159580);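 also: tested at 20 µM; growth read once vehicle control cultures reached saturation at 30 °C; 1 = growth at the plate median or of vehicle wells; lower values mean less growth of the strain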
Details: S. cerevisiae deletion strains, growth OD

Measured: normalized growth

CC1=C(O)C(=O)C=C2C1=CC=C1[C@@]2(C)CC[C@@]2(C)[C@@H]3C[C@](C)(C(=O)O)CC[C@]3(C)CC[C@]12C
active: locus YJR066W, strain TOR1, stronger effect = lower value 0.792 | locus YKL068W, stronger effect = lower value 0.895 | locus YKL160W, strain elf1, stronger effect = lower value 0.541 | locus YKL190W, strain CNB1, stronger effect = lower value 0.315 | locus YKR001C, strain vps1, stronger effect = lower value 0.13 | locus YKR026C, strain gcn3, stronger effect = lower value 0.852 | locus YKR091W, strain srl3, stronger effect = lower value 0.843 | locus YLL001W, strain dnm1, stronger effect = lower value 0.617 | locus YLL026W, stronger effect = lower value 0.74 | locus YLL041C, strain sdh2, stronger effect = lower value 0.764 | locus YLR027C, strain aat2, stronger effect = lower value 0.502 | locus YLR039C, strain RIC1, stronger effect = lower value 0.157 | locus YLR058C, strain SHM2, stronger effect = lower value 0.224 | locus YLR102C, strain apc9, stronger effect = lower value 0.83 | locus YLR113W, strain HOG1, stronger effect = lower value 0.472 | locus YLR221C, strain rsa3, stronger effect = lower value 0.419 | locus YLR258W, strain gsy2, stronger effect = lower value 0.541 | locus YLR262C, strain YPT6 (second series), stronger effect = lower value 0.149 | locus YLR262C, strain YPT6, stronger effect = lower value 0.182 | locus YLR268W, strain sec22, stronger effect = lower value 0.355 | locus YLR320W, strain mms22, stronger effect = lower value 0.256 | locus YLR330W, strain CHS5, stronger effect = lower value 0.253 | locus YLR342W, strain FKS1 (second series), stronger effect = lower value 0.336 | locus YLR342W, strain FKS1, stronger effect = lower value 0.387 | locus YLR357W, strain rsc2, stronger effect = lower value 0.731 | locus YLR370C, strain arc18, stronger effect = lower value 0.704 | locus YLR371W, strain rom2, stronger effect = lower value 0.418 | locus YLR384C, strain iki3, stronger effect = lower value 0.759 | locus YLR418C, strain cdc73, stronger effect = lower value 0.176 | locus YML016C, strain PPZ1, stronger effect = lower value 0.547 | locus YML032C, strain rad52, stronger effect = lower value 0.533 | locus YML120C, strain ndi1, stronger effect = lower value 0.608 | locus YML124C, strain tub3, stronger effect = lower value 0.738 | locus YMR058W, strain fet3, stronger effect = lower value 0.0928 | locus YMR078C, strain ctf18, stronger effect = lower value 0.472 | locus YMR125W, strain sto1, stronger effect = lower value 0.827 | locus YMR129W, stronger effect = lower value 0.795 | locus YMR205C, strain PFK2, stronger effect = lower value 0.337 | locus YMR223W, strain ubp8, stronger effect = lower value 0.581 | locus YMR231W, strain pep5, stronger effect = lower value 0.365 | locus YMR263W, strain SAP30, stronger effect = lower value 0.561 | locus YMR307W, strain GAS1, stronger effect = lower value 0.252 | locus YNL067W, strain RPL9B, stronger effect = lower value 0.518 | locus YNL071W, strain lat1, stronger effect = lower value 0.11 | locus YNL183C, strain NPR1, stronger effect = lower value 0.728 | locus YNL209W, strain ssb2, stronger effect = lower value 0.303 | locus YNL233W, strain BNI4, stronger effect = lower value 0.287 | locus YNL248C, strain rpa49, stronger effect = lower value 0.708 | locus YNL250W, strain rad50, stronger effect = lower value 0.887 | locus YNL271C, strain bni1, stronger effect = lower value 0.882 | locus YNL307C, strain MCK1, stronger effect = lower value 0.093 | locus YNR049C, strain mso1, stronger effect = lower value 0.781 | locus YNR052C, strain pop2, stronger effect = lower value 0.664 | locus YOL147C, strain pex11, stronger effect = lower value 0.137 | locus YOR001W, strain rrp6, stronger effect = lower value 0.678 | locus YOR061W, strain CKA2, stronger effect = lower value 0.509 | locus YOR069W, strain VPS5, stronger effect = lower value 0.638 | locus YOR070C, strain gyp1, stronger effect = lower value 0.449 | locus YOR080W, strain dia2, stronger effect = lower value 0.674 | locus YOR083W, strain WHI5, stronger effect = lower value 0.624 | locus YOR106W, strain vam3, stronger effect = lower value 0.244 | locus YOR136W, strain idh2, stronger effect = lower value 0.765 | locus YOR144C, strain elg1, stronger effect = lower value 0.304 | locus YOR184W, strain ser1, stronger effect = lower value 0.173 | locus YOR231W, strain MKK1, stronger effect = lower value 0.75 | locus YOR265W, strain rbl2, stronger effect = lower value 0.552 | locus YOR270C, strain vph1, stronger effect = lower value 0.236 | locus YOR290C, strain snf2, stronger effect = lower value 0.249 | locus YOR316C, strain cot1, stronger effect = lower value 0.698 | locus YPL051W, strain arl3, stronger effect = lower value 0.209 | locus YPL078C, strain atp4, stronger effect = lower value 0.528 | locus YPL106C, strain sse1, stronger effect = lower value 0.435 | locus YPL240C, strain hsp82, stronger effect = lower value 0.444 | locus YPL241C, strain CIN2, stronger effect = lower value 0.565 | locus YPL256C, strain CLN2, stronger effect = lower value 0.663 | locus YPR119W, strain clb2, stronger effect = lower value 0.61 | locus YPR141C, strain kar3, stronger effect = lower value 0.886 | locus YPR163C, strain tif3, stronger effect = lower value 0.257 | locus YPR167C, strain met16, stronger effect = lower value 0.538 | strain wtn01, stronger effect = lower value 0.436
inactive: locus YKL009W, strain mrt4, stronger effect = lower value 0.908 | locus YKL085W, strain MDH1 (second series), stronger effect = lower value 0.941 | locus YKL085W, strain MDH1, stronger effect = lower value 0.941 | locus YNL298W, strain CLA4, stronger effect = lower value 0.918 | locus YNL322C, strain KRE1 (second series), stronger effect = lower value 0.937 | locus YOL012C, strain htz1 0.278
